Screening results: PubChem, several laboratories
Ecoli WT expand – growth inhibitors of wild-type E. coli, primary screen, strain BW25113, expanded library, OD600; OD600 absorbance; growth inhibition, % at 100 µM; 98,000 compounds, 0.15% hits; AID 710, 2007;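 active = growth inhibition above about 50% at one test dose, limit read from the data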;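 note: growth measured after 20 h incubation at 37 °C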
HePTP inhibitor – inhibitors of human HePTP phosphatase, primary screen, biochemical, absorbance, leukemia target; Tyrosine-protein phosphatase non-receptor type 7 (Homo sapiens), P35236; recombinant HePTP phosphatase activity, OD absorbance; inhibition, % at 20 µM; 110,000 compounds, 0.64% hits; in the data active = inhibition above about 50%;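 note: plate controls were vehicle for no effect and reference inhibitor for full effect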
Target sequence (P35236 whole entry, looked up): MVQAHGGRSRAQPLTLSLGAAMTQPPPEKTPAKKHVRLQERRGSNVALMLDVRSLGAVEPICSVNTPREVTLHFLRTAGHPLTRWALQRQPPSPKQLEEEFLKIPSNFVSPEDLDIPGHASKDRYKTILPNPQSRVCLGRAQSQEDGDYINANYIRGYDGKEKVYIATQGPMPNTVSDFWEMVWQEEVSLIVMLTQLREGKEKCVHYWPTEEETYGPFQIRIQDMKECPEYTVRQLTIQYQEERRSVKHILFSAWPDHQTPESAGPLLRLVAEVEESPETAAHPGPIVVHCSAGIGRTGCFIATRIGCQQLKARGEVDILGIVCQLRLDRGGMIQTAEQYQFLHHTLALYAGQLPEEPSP
PLAP act – PLAP enzyme activators, biochemical, luminescence, HTS | Alkaline phosphatase, placental type (Homo sapiens), P05187 | purified PLAP enzyme, luminescent substrate read-out; hits give high values | activation fold at 20 µM | 96,000 compounds, 1.2% hits; in the data active = activation fold above about 2
TNAP act mid DEA – human TNAP enzyme activators, primary screen, biochemical, luminescent, intermediate phosphate acceptor level; Alkaline phosphatase, tissue-nonspecific isozyme (Homo sapiens), P05186; activation factor at 20 µM; AID 813, 2007; purified TNAP, CDP-star luminescence, 100 mM DEA, 30 min; hits give high values; scale: 0 levamisole-inhibited, 1 vehicle-only enzyme; 64,000 tested, under 10 active;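 active = activation factor of at least 2 at 20 µM, relative to controls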
Numbers without * were called inactive; . = not tested or not shown. Sampled rows, rich in hits. Any-hit rate of the full collection: about 1.3%.

SMILES	Ecoli WT expand	HePTP inhibitor	PLAP act	TNAP act mid DEA
Cc1cc(C)c2c(n1)nn1c(N3CCN(Cc4ccccc4)CC3)cc(C)nc21	.	7	2.1*	1
Cc1occc1C(=O)NNC(=S)Nc1cccc([N+](=O)[O-])c1	7	.	2*	.
COc1ncnc2c1NC1=C(S2)C(=NCCC(=O)O)CC(C)(C)C1	9	.	1.1	.
Nc1[nH]nc2nc(N3CCCC3)nc(-c3ccccc3)c12	-4	4	2*	1
Cc1ccc(C2CC(C(F)(F)F)n3nc(C(=O)N4CCN(C)CC4)c(Cl)c3N2)cc1 (configuration not stated)	.	8	.	.
c1cncc(CN2CCN(Cc3c[nH]c4ccccc34)CC2)c1	.	2	.	.
CC(C)CN(C(=O)CSc1nncs1)c1c(N)n(CC(C)C)c(=O)[nH]c1=O	-5	.	1	.
O=C(/C=C/c1ccco1)NCCCCNC(=O)/C=C/c1ccco1	.	103*	.	.
Cc1cc(C)c(-c2cc(C(=O)Nc3c(C)n(C)n(-c4ccccc4)c3=O)[nH]n2)c(O)c1	8	4	2.2*	1.2
CCN(CC)c1ccc(/C=C2/C(=O)NN(c3ccc(C)cc3)C2=O)c(O)c1	.	61*	.	.
C(=N\n1cnnc1)/c1cc2ccccc2[nH]1	.	-12	.	.
O=C(/C=C/c1ccco1)Nc1cccc([N+](=O)[O-])c1	.	62*	.	.
C=C(C)COc1ccc(-c2[nH]ncc2-c2ccccc2OC)c(O)c1	26	3	2.5*	1.1
CN(CCc1ccccn1)c1ncnc2[nH]ncc12	-2	-3	2.1*	1
O=C(Cn1nc(C(F)F)cc1C(F)F)NNC(=S)Nc1ccc(F)cc1	4	.	2.4*	.
COc1cccc(C2=NN(C(=O)c3ccccn3)C(O)(C(F)(F)F)C2)c1 (configuration not stated)	.	-5	.	.
Cn1c(=O)c2c(nc(CN3CCN(C(=O)c4ccco4)CC3)n2Cc2ccc(Cl)cc2)n(C)c1=O	-6	10	1.3	0.8
Clc1ccc(CN2CCN(/N=C/C=C\c3ccco3)CC2)cc1	.	8	.	.
Cc1ccc2nc(SCC(=O)N(CC(C)C)c3c(N)n(CC(C)C)c(=O)[nH]c3=O)[nH]c2c1	5	.	2.3*	.
Brc1ccc(OCc2nc(-c3ccccn3)n[nH]2)cc1	6	.	2.2*	.
COc1cccc(/C=N/NC(=O)c2ccc(-c3ccccc3)cc2)c1O	-17	.	2.1*	.
COCCN1CSC(=S)N(Cc2ccco2)C1	62*	-7	1	0.9
COc1cc(NS(=O)(=O)c2ccc(NC(C)=O)cc2)nc(OC)n1	-8	.	1.1	.
CCOC(=O)C1=C(O)/C(=C/c2cccc(OC)c2O)N=C1C	.	-8	.	.
CCn1cc(C(=O)NCc2ccco2)c(=O)c2cc(S(=O)(=O)N3CCCCCC3)ccc21	-6	-10	1.5	0.9
SMILES	Ecoli WT expand	HePTP inhibitor	PLAP act	TNAP act mid DEA
CCn1cc(C(=O)N[C@H](C)c2ccccc2)c(=O)c2cc(F)c(N3CCN(C)CC3)cc21	1	.	1.6	.
Cc1c(-n2cc(C(=O)O)c(=O)c3cc(F)c(N4CCCC4)c(F)c32)c(=O)n(-c2ccccc2)n1C	.	1	1	0.9
Cc1ccccc1C(=O)NNC(=S)NC(=O)COc1ccccc1	32	.	2.4*	.
O=C(NCCCn1ccnc1)c1cn(-c2ccccc2)nc1-c1ccc(F)cc1	6	2	2.3*	1.2
O=C(O)CCCCCCCCCCN1C(=O)/C(=C/c2cccc(Br)c2)SC1=S	.	102*	.	.
Cc1ccc2[nH]c3c(NCc4ccco4)ncnc3c2c1	30	3	0.8	0.9
COc1ccc2ccccc2c1C(O)c1nccn1C (configuration not stated)	6	6	2*	0.9
Oc1cccc2ccc(Nc3ccccn3)nc12	100*	5	0.6	1.3
O=C(NC1CC1)C1CCN(Cc2cnn(-c3ccccc3)c2-n2cccc2)CC1	5	.	2*	.
O=c1oc2c(CN3CCOCC3)c(O)ccc2cc1-c1nc2ccccc2[nH]1	.	2	.	.
O=C(NCC(c1cccnc1)N1CCN(c2ccccc2F)CC1)OCc1ccccc1 (configuration not stated)	1	7	1.6	1
Cc1ccc(Cn2nnc3c(=O)[nH]c(C4CCN(S(=O)(=O)c5ccc(C)cc5)CC4)nc32)cc1	-9	-18	1.4	0.9
O=C(N/N=C/c1ccc([N+](=O)[O-])o1)c1ccc(O)cc1	.	102*	.	.
Brc1ccc2nc(CSc3ncn[nH]3)cn2c1	15	6	2.8*	1.2
CCOC(=O)C(CSCC(=O)c1ccc(Cl)cc1Cl)NC(=O)OC(C)(C)C (configuration not stated)	6	.	2*	.
O=C1/C(=C/c2ccncc2)SC(=S)N1C1CCS(=O)(=O)C1 (configuration not stated)	54*	.	1.3	.
Cc1ccc(S(=O)(=O)N2CCN(C(=O)CSc3nc4ccccc4c(=O)[nH]3)CC2)cc1	-13	8	.	1.1
COc1cc(C(c2c(C)[nH][nH]c2=O)c2c(C)[nH][nH]c2=O)ccc1OS(=O)(=O)c1ccccc1	-1	.	2.5*	.
O=C(O)C1CSC(c2ccc(Cl)c([N+](=O)[O-])c2)N1 (configuration not stated)	.	0	.	.
N#CC1=C(N)Oc2n[nH]c(-c3ccc(F)cc3)c2C1c1cccnc1 (configuration not stated)	2	5	2*	0.9
Cc1cc2ccccc2n1CCNC(=O)C(C)(C)C	6	1	.	1
CCN1C(=O)/C(=C\c2cc(Cl)c(OCCOc3cccc(OC)c3)c(OC)c2)SC1=S	.	-1	.	.
C=CCN1C(=O)/C(=C\c2ccc(-c3ccc([N+](=O)[O-])cc3Br)o2)C(=O)NC1=S	.	98*	.	.
Cc1ccc2ccc(C(Nc3ccccn3)c3ccccc3)c(O)c2n1 (configuration not stated)	9	.	1.8	.
Cc1ccc(N=C2NC(=O)/C(=C/c3cccc(O)c3)S2)cc1Cl	.	60*	.	.
SMILES	Ecoli WT expand	HePTP inhibitor	PLAP act	TNAP act mid DEA
Cc1ccc(C)c(NC2=NC3(CCCC3)N=C(N)N2)c1	.	0	.	.
O=C(NCCCN1CCCC1=O)c1ccc(OCc2ccccc2)cc1	2	.	2.1*	.
CCc1cc(C(=O)Cc2cnn(-c3ccccc3)c2)c(O)cc1O	4	2	1.2	1
CC(Oc1ccccc1)C(=O)Nc1ccncc1 (configuration not stated)	.	0	.	.
CN(c1ccc(C(=O)N2CCCCC2)cc1)S(=O)(=O)c1ccccc1	-3	9	1	0.9
CN(C)Cc1c(O)c[n+]([O-])c2ccccc12	.	103*	.	.
COc1ccccc1C(=O)N1CCN(Cc2ccccc2F)CC1	.	8	.	.
COc1ccccc1CNc1cc(CSc2ccc(Cl)cc2)nc(C)n1	-3	.	2*	.
CCOc1ccc(C(OC(=O)c2ccco2)C(=O)NCc2ccc(C)cc2)cc1 (configuration not stated)	-7	.	1	.
O=C(NCc1ccco1)C1CCN(c2ccc(N3CCOCC3)nn2)CC1	-15	16	.	0.8
Nc1nc(SCC(=O)N2N=C3/C(=C/c4ccco4)CCCC3C2c2ccco2)n[nH]1 (configuration not stated)	-5	.	2.1*	.
